Here are results for 40 compounds from PubChem BioAssay (EPA / NIEHS).

What is called AC50 is the concentration giving half of the maximal activity seen.

Structures are written as SMILES. Active and inactive are the calls of the source. Rule for the calls: active = hit-call score of the fitted dose curve at least 0.9, where 1 is the maximum; inactive = score below 0.9.

Read-out in this experiment: Cytochrome P450 4A22 (Homo sapiens) (UniProt Q5TCH4)
Put plainly: LTEA_HepaRG_CYP4A22: Life Technologies and Expression Analysis (LTEA) Assay for Cytochrome P450 4A22 (CYP4A22) using HepaRG (AID 2283495). The settings on record: mRNA level, 48 h; actives raise or lower the signal. Here is the method: LTEA_HepaRG is a cell based, multiplexed-readout assay that uses HepaRG, a human liver cell line, with measurements taken at 48 hours after chemical dosing on a 96-well plate.LTEA_HepaRG_CYP4A22 is one of 102 assay component(s) measured in the LTEA HepaRG cell culture assay. It is a marker of NR mediated metabolism.Data from the assay component LTEA_HepaRG_CYP4A22 was analyzed into 1 endpoint. This assay endpoint, LTEA_HepaRG_CYP4A22, was analyzed with bidirectional fitting relative to DMSO as the negative control and baseline of activity. Using a type of inducible reporter, measures of mRNA induction for gain or loss-of-signal activity can be used to understand regulation of transcription factor activity. To generalize the intended target to other relatable targets, this assay endpoint is annotated to the cyp intended target family, where the subfamily is xenobiotic metabolism.
A total of 1060 chemcials from the ToxCast library were tested in eight-point concentration-response experiments. Cell culture and cytotoxicity assays were conducted at Thermo Fisher Scientific's Custom Services facility (Madison, WI). A single lot of human HepaRG cells (Thermo Fisher Scientific, Frederick, MD) was used for the cell culture experiments. 96-well format collagen type I coated plates of human HepaRG cells were prepared using established methods. Briefly, cryopreserved HepaRG cells were thawed, plated at a density of approximately 100,000 cells/well in HepaRG Thaw, Plate, and General Purpose media (HPRG770, Thermo Fisher Scientific), and incubated for 48 hours. 0.5% DMSO was selected as vehicle control to balance the requisite need of DMSO in HepaRG cultures to maintain differentiation (for example, baseline metabolism, proportions of hepatocytes vs. cholangiocytes), while enabling further hepatic receptor pathway activation (for example, PXR and CAR) in response to chemical exposure. 48 hours after plating, the culture medium was replaced with HepaRG Serum-Free Incudtion Media. Cells were exposed to each test chemical in duplicate and maintained in CO2 incubators for another 48 hours. Chemical plates were thawed to room temperature and 200x concentrations of treatment groups were prepared. 8-point conentration-reponse curves were made with the highest exposure at 100 uM, followed by half-log dilutions, all in 0.5% DMSO. Each test plate contained variouse controls, induction positive controls (1mM phenobarbital), cytotoxicity positive controls ([…] aflatoxin B1), vehicle controls (0.5% DMSO), and total lysis controls (0.5% DMSO). Cell morphology images were taken using an Essen IncuCyte FLR automated microscope, with six 96-well plates imaged in about 24 minutes. Images were captured and exported and JPEG files. Spent culture media was transfered to black-well plates for the LDH assay, and remaining media was sorted at -80 C for later use. Cells were treated with RLT buffer and frozen until shipped for gene expression analysis. Total RNA was isolated from the cell suspension in 75 uL of Buffer RLT (Qiagen, Germantown, MD 20874) by Quintiles/Expression Analysis (Durham, NC) using a custom isolation procedure. Total RNA from each plate well was transferred to a preamplification plate. Fluidigm's 96.96 Dynamic ArrayTM (Fluidigm, Amsterdam, the Netherlands) technology was used for gene expression analyses by quantitative reverse transcription polymerase chain reaction (qRT-PCR, performed by Quintiles/Expression Analysis, Durham, NC)89. Standard TaqManTM Assays (Applied Biosystems/ThermoFisher Scientific, Foster City, CA) were used to assess the expression of 93 genes selected based on their selectivity and sensitivity to important hepatic receptors known to be modulated by environmental chemicals; importance in human hepatocyte functionality; and hepatotoxicity. […]
Regarding `O=NO`, the call was inactive.

For `O=C1CCCCC1`, the compound was called inactive. Regarding `Cc1c(C)c2c(c(C)c1O)CCC(C)(COc1ccc(CC3SC(=O)NC3=O)cc1)O2` (stereo not given), the AC50 was 25.8 µM (active). Take `COc1ccc(OC(F)(F)F)cc1CN[C@H]1CCCN[C@H]1c1ccccc1`: the AC50 is 15.8 µM (active). Regarding `O=C(NS(=O)(=O)/C=C/c1cccs1)c1ccc(F)cc1Br`, the compound was called inactive.

Regarding `CCCCC(CC)COC(=O)CCCCCCCC(=O)OCC(CC)CCCC` (stereo not given), the compound was classed as inactive. Same read-out and setting: with `CO[C@@H]1COCC[C@@H]1N[C@@H]1CC[C@@](C(=O)N2CCc3ncc(C(F)(F)F)cc3C2)(C(C)C)C1` the entry was “inactive”. Take `NC1CCCCC1`: the outcome was inactive.

Take `CCCCCCCCCCCCCCOS(=O)(=O)O`: the call was inactive. `CC(C)OC(=O)C(C)(C)Oc1ccc(C(=O)c2ccc(Cl)cc2)cc1`: the AC50 was 2.19 µM (active). Regarding `O=C1c2c(O)cccc2Cc2cccc(O)c21`, the compound was classed as inactive. Regarding `Cc1cn([C@H]2C=C[C@@H](CO)O2)c(=O)[nH]c1=O`, the call was inactive. Take `OCC(CO)n1cnc(-c2ccc(F)cc2)c1-c1ccnc(Oc2ccccc2)n1`: the concentration at half-maximal activity (AC50) was 16.6 µM (active). The same measure, in the same setting: to `COc1ccc(C(=O)Nc2nc3ccccc3c(NCc3ccccc3)c2C#N)cc1` belongs 27.1 µM (active).

Turning to `CC(C)COC(=O)CCCCC(=O)OCC(C)C`, the outcome was inactive.

For the compound `CCCCc1nc2cccnc2n1Cc1ccc(-c2ccccc2-c2nnn[nH]2)cc1`, the compound was classed as inactive. Same read-out and setting: with `CC(N)=O` the entry was “inactive”. With `CCCCCCC(C=O)=Cc1ccccc1`, the compound was called inactive.

As for `NCCOCCOCCN`, the compound was called inactive. In the case of `CCN(CC)CCOc1ccc(C(=C(Cl)c2ccccc2)c2ccccc2)cc1`, the AC50 is 13.3 µM (active). With `CCCCOC(=O)CCCCC(=O)OCCCC`, the outcome was inactive.

For the compound `CC(C)c1cccc(C(C)C)c1`, the result was inactive. Turning to `O=C(O)CN(CC(=O)O)CC(=O)O`, the result was inactive. With `CN(C)C(=O)NC1(c2ccccc2)CCN(CCC[C@]2(c3ccc(Cl)c(Cl)c3)CCCN(C(=O)c3ccccc3)C2)CC1`, the AC50 is 23.7 µM (active). `O=C(Oc1ccccc1)c1cccc(C(=O)Oc2ccccc2)c1`: the compound was called inactive. `O=C(O)CC(O)(CC(=O)O)C(=O)O`: the compound was classed as inactive.

In the case of `CC(COCC(C)OC(=O)c1ccccc1)OC(=O)c1ccccc1` (stereo not given), the outcome was inactive. As for `C/C=C/c1ccc(OC)cc1`, the call was inactive. Regarding `CN(C)C(=O)NC1(c2ccccc2)CCN(CC[C@@]2(c3ccc(F)c(F)c3)CN(C(=O)c3ccccc3)CCO2)CC1`, the AC50 is 47.3 µM (active).

Turning to `CC(=O)OCC(COC(C)=O)OC(C)=O`, the outcome was inactive.

With `CCCC[C@H]1CN(CC2CCOCC2)C(=O)OC12CCN(C1(C)CCN(C(=O)c3c(C)ncnc3C)CC1)CC2`, the outcome was inactive.

On to `COC(=O)CCCC(=O)OC`, for which the result was inactive. Take `S=c1[nH]c2ccccc2s1`: the outcome was inactive. Take `Nc1nc(=S)c2[nH]cnc2[nH]1`: the AC50 is 7.06 µM (active). As for `CC(=O)CC(c1ccccc1)c1c(O)c2ccccc2oc1=O` (stereo not given), the result was inactive. Same read-out and setting: to `OCC(O)CO` belongs “inactive”. Still for that read-out and setting: to `Cc1ccc(C(C)(C)C)c(O)c1` belongs “inactive”.

Consider `CC(=O)O`, for which the compound was classed as inactive. Consider `CCCCCCC(CCCCCCCCCCC(=O)OCC(COC(C)=O)OC(C)=O)OC(C)=O` (stereo not given), for which the outcome was inactive. With `O=C1NC(=O)C(c2ccccc2)(c2ccccc2)N1`, the AC50 is 9.92 µM (active).
